Source: PubChem BioAssay AID651956 (Broad Institute, 2012)
Entries with a potency or affinity are not part of this list. Results filed as inconclusive are left out. Active and inactive are the calls of the source.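 The calls were made as follows: active = in every test run, a fitted half-maximal concentration for signal decrease at or below twice the highest tested concentration; inconclusive = runs disagree, flat 30 to 70% decrease, or poor fit; inactive = the rest.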

Test: miR-122 activators in hepatoma reporter cells, dose response, cell-based, Huh7 psiCHECK-miR122, Renilla luciferase, cherry-picked (AID 651956);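 also: Renilla luciferase from a miR-122 sensor reporter so lower signal means miR-122 activation; 0% = median neutral control wells and -100% = median positive control wells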
Details: 48 h; series mostly up to 35 µM; activity change, negative = signal decrease: at the top concentration

Activity change, negative = signal decrease, inactive:
COCC(=O)Nc1ccc2c(c1)C(=O)N(C)[C@@H]1CC[C@@H](CC(=O)NC3CCCC3)O[C@H]1CO2 156% [at 30 µM], O=C(CN1CCN(c2nc(-c3ccccc3)cs2)CC1)Nc1ccc2c(c1)OCO2 -33.7%, CCCNC(=O)N1C[C@@H]2[C@H](c3ccccc31)[C@@H](CO)N2C(=O)C1CCOCC1 0%, COc1ccc(CNC(=O)C[C@H]2CC[C@H]3[C@H](COc4ccc(NC(=O)C(C)C)cc4C(=O)N3C)O2)cc1 55.2%, CC(C)C(=O)Nc1ccc2c(c1)C(=O)N(C)[C@@H]1CC[C@H](CC(=O)O)O[C@H]1CO2 -14.9%, COCC(=O)NC[C@H]1[C@@H](c2ccc(C3=CCCC3)cc2)[C@@H](CO)N1C(=O)C1CC1 9.17%, Cc1cc(C(=O)Nc2ccc3c(c2)C(=O)N(C)[C@H]2CC[C@H](CC(=O)N[C@H](C)c4ccccc4)O[C@H]2CO3)no1 77.8%, COCCN(C[C@@H]1[C@@H](c2ccccc2)[C@H](CO)N1C(=O)C1CCC1)C(C)=O 161%, CNC(=O)C[C@H]1CC[C@@H]2[C@H](COc3ccc(NC(=O)c4ccccc4OC)cc3C(=O)N2C)O1 106%, CCCCC(=O)OCC(=O)c1[nH]c(C)c(C(=O)OCC)c1C -21.6%, CN(C[C@H]1[C@H](c2ccccc2)[C@@H](CO)N1CC1CC1)C(=O)c1cccc(F)c1 105% [at 30 µM], CC(=O)N1[C@H](CN(C(=O)c2ccc(F)cc2)C(C)C)[C@@H](c2ccccc2)[C@@H]1CO 6.52%, CCS(=O)(=O)Nc1ccc2c(c1)C(=O)N(C)[C@H]1CC[C@H](CC(=O)NCCCN3CCOCC3)O[C@H]1CO2 1.82%, CCCC(=O)Nc1ccc2c(c1)C(=O)N(C)[C@@H]1CC[C@H](CC(=O)NCCOC)O[C@H]1CO2 57.9%, C/C=C/c1ccc([C@H]2[C@@H](CO)N(C(=O)CC)[C@H]2CNC(=O)CC)cc1 7.81%, CN1C(=O)c2cc(NC(=O)c3cccs3)ccc2OC[C@H]2O[C@@H](CC(=O)NCCN3CCCCC3)CC[C@@H]21 178%, COCC(=O)NC[C@H]1N[C@H](CO)[C@H]1c1ccc(C2=CCCC2)cc1 -37.9%, Cc1ccc(-n2c(Cc3ccccc3)n[nH]c2=S)cc1 52.8%, C/C=C/c1ccc([C@@H]2[C@H](CO)N(Cc3ccccn3)[C@H]2CNC(=O)CC)cc1 60.6%, O=C(COc1cccc2ccccc12)Nc1nc2ccccc2[nH]1 64.7%, CCN(CC)S(=O)(=O)c1ccc(NC(=O)Nc2cccc(C(F)(F)F)c2)cc1 146%, CCNC(=O)Nc1ccc2c(c1)C(=O)N(C)[C@H]1CC[C@H](CC(=O)NCCOC)O[C@@H]1CO2 -20.9%, C/C=C/c1ccc([C@@H]2[C@@H](CN(C)C(=O)CC)N(C(=O)NC(C)C)[C@H]2CO)cc1 -35.2%, COC(=O)c1c(N)nc(C)n1-c1ccc(OC)cc1 -18.8%, CCOC(=O)c1nc(C)n(-c2ccc(Cl)cc2Cl)n1 -7.11%, CCCNC(=O)C[C@@H]1CC[C@H]2[C@H](COc3ccc(NC(=O)c4ccc(C(F)(F)F)cc4)cc3C(=O)N2C)O1 0%, CN(C)C(=O)C[C@@H]1CC[C@@H]2[C@@H](COc3ccc(NC(=O)C4CC4)cc3C(=O)N2C)O1 -4.71%, c1ccc(CCCNCCCn2cnc3c(OCc4ccccc4)ncnc32)cc1 40.4%, CO[C@H]1CN(C)C(=O)c2cc(NC(C)=O)ccc2OC[C@@H](C)N(C(=O)CC2CC2)C[C@H]1C -10%, CNC(=O)C[C@H]1CC[C@H]2[C@H](COc3ccc(NC(=O)c4cccc(OC)c4)cc3C(=O)N2C)O1 16.2%, CCNC(=O)Nc1ccc2c(c1)C(=O)N(C)[C@H]1CC[C@H](CC(=O)NCc3ccccc3F)O[C@H]1CO2 62%, CC(C)N(C[C@@H]1N[C@@H](CO)[C@@H]1c1ccccc1)S(=O)(=O)c1ccccc1 88.1%, COc1cccc(-c2nn(-c3ccccc3)cc2CO)c1 -36.7%, CC(C)C(=O)Nc1ccc2c(c1)C(=O)N(C)[C@@H]1CC[C@H](CC(=O)N[C@H](C)c3ccccc3)O[C@@H]1CO2 72.5%, CNC(=O)C[C@@H]1CC[C@H]2[C@@H](COc3ccc(NC(=O)c4ccc(C(F)(F)F)cc4)cc3C(=O)N2C)O1 -14.2%, CCOC(=O)C1CCN(C(c2cccnc2)c2c(NC(=O)c3ccco3)sc(C)c2C)CC1 (centres undefined) -28.7%, Cc1ccc(OCCN2CCN(c3ncnc4sc(C)c(C)c34)CC2)cc1 -40.6%, CCC(=O)NC[C@H]1[C@H](c2ccc(C3=CCCC3)cc2)[C@H](CO)N1C(C)=O -24.8%, CC#CCCCC(=O)Nc1ccccc1C(=O)O -9.61%
